# From the supplement of paper PMC9023506
# Structures can show the parent of a compound that is named as a salt.
# Experiments:
# Conditions in all cases: 10 µM; exposure time: 3 h pre-incubation + 3 h imaging
# [1] = test system: Danio rerio larvae (5 dpf); assay: habituation to 1-s acoustic pulses, difference vs DMSO (percentage points (treated minus DMSO)); higher = more of the behaviour than the DMSO vehicle control
# How it was run: (§1)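 5-dpf wild-type zebrafish larvae in 96-well ProxiPlates were exposed to library drugs at 10 µM (diluted 1000× from DMSO stocks into egg water). There were 48 larvae per drug, exposed 3 h before and 3 h during imaging at 28.5 °C. Images taken every 6 s covered a 3-h program of rest, moving coloured lines and acoustic pulses, and an ImageJ macro scored movement and upper-half location. Each behaviour score is the treated-group mean minus the DMSO vehicle mean, in percentage points.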
# [2] = test system: Danio rerio larvae (5 dpf); assay: optomotor response to red moving lines, difference vs DMSO (percentage points (treated minus DMSO)); higher = more of the behaviour than the DMSO vehicle control
# How it was run: as §1
# [3] = test system: Danio rerio larvae (5 dpf); assay: activity during first hour (no stimuli), difference vs DMSO (percentage points (treated minus DMSO)); higher = more of the behaviour than the DMSO vehicle control
# How it was run: as §1
# [4] = test system: Danio rerio larvae (5 dpf); assay: excitability to 1-s acoustic pulses, difference vs DMSO (percentage points (treated minus DMSO)); higher = more of the behaviour than the DMSO vehicle control
# How it was run: as §1
# [5] = test system: Danio rerio larvae (5 dpf); assay: optomotor response to green moving lines, difference vs DMSO (percentage points (treated minus DMSO)); higher = more of the behaviour than the DMSO vehicle control
# How it was run: as §1
# [6] = test system: Danio rerio larvae (5 dpf); assay: optomotor response to fast red moving lines, difference vs DMSO (percentage points (treated minus DMSO)); higher = more of the behaviour than the DMSO vehicle control
# How it was run: as §1
# [7] = test system: Danio rerio larvae (5 dpf); assay: activity during period 15 (no stimuli), difference vs DMSO (percentage points (treated minus DMSO)); higher = more of the behaviour than the DMSO vehicle control
# How it was run: as §1
# [8] = test system: Danio rerio larvae (5 dpf); assay: optomotor response to blue moving lines, difference vs DMSO (percentage points (treated minus DMSO)); higher = more of the behaviour than the DMSO vehicle control
# How it was run: as §1
# [9] = test system: Danio rerio larvae (5 dpf); assay: startle response to 20-s acoustic pulses, difference vs DMSO (percentage points (treated minus DMSO)); higher = more of the behaviour than the DMSO vehicle control
# How it was run: as §1
smiles,measurement,setting,value
O=C(O[C@@H]1C[C@@H]2C[C@H]3C[C@H](C1)N2CC3=O)c1c[nH]c2ccccc12 [Dolasetron mesylate],habituation to 1-s acoustic pulses,[1],2.06
same,optomotor response to red moving lines,[2],-6.24
same,activity during first hour,[3],-1.16
Cc1nc(-c2ccc(OCC(C)C)c(C#N)c2)sc1C(=O)O [Febuxostat],activity during first hour,[3],-0.179
Clc1ccccc1C(c1ccccc1)(c1ccccc1)n1ccnc1 [Clotrimazole],activity during first hour,[3],-21.6
COCCc1ccc(OCC(O)CNC(C)C)cc1 (stereo not drawn) [Metoprolol tartrate],excitability to 1-s acoustic pulses,[4],-8.67
same,optomotor response to red moving lines,[2],-1.5
same,activity during first hour,[3],5.56
same,optomotor response to green moving lines,[5],0.682
same,optomotor response,[6],-7.77
COc1ccc(C[C@@H](C)NC[C@H](O)c2ccc(O)c(NC=O)c2)cc1 [Arformoterol tartrate],activity during first hour,[3],45.9
CN(C)CCC[C@@]1(c2ccc(F)cc2)OCc2cc(C#N)ccc21 [Escitalopram oxalate],excitability to 1-s acoustic pulses,[4],14.4
same,optomotor response to red moving lines,[2],-7.88
same,activity during period 15,[7],-18.3
same,optomotor response,[6],-7.01
C=CC(=O)N1CCC[C@@H](n2nc(-c3ccc(Oc4ccccc4)cc3)c3c(N)ncnc32)C1 [Ibrutinib],habituation to 1-s acoustic pulses,[1],-7.68
same,excitability to 1-s acoustic pulses,[4],-2.71
same,optomotor response to blue moving lines,[8],6.42
same,optomotor response to green moving lines,[5],-2.12
same,startle response to 20-s acoustic pulses,[9],3.06
same,optomotor response,[6],-0.957
CC1CNc2c(cccc2S(=O)(=O)N[C@@H](CCCNC(=N)N)C(=O)N2CC[C@@H](C)C[C@@H]2C(=O)O)C1 (stereo partly drawn) [Argatroban],optomotor response to red moving lines,[2],-3.42
same,optomotor response to blue moving lines,[8],4.3
same,startle response to 20-s acoustic pulses,[9],2.94
CNC(=O)c1cc(Oc2ccc(NC(=O)Nc3ccc(Cl)c(C(F)(F)F)c3)cc2)ccn1 [Sorafenib],habituation to 1-s acoustic pulses,[1],-8.29
same,activity during period 15,[7],8.65
same,optomotor response to blue moving lines,[8],-18.5
same,optomotor response to green moving lines,[5],-2.72
same,startle response to 20-s acoustic pulses,[9],-4.57
OCCOCCN1CCN(C2=Nc3ccccc3Sc3ccccc32)CC1 [Quetiapine hemifumarate],habituation to 1-s acoustic pulses,[1],-4.36
same,activity during period 15,[7],16.8
same,optomotor response to blue moving lines,[8],19.9
same,optomotor response to green moving lines,[5],10.3
same,startle response to 20-s acoustic pulses,[9],-1.65
CCCCCOC(=O)Nc1nc(=O)n([C@@H]2O[C@H](C)[C@@H](O)[C@H]2O)cc1F [Capecitabine],excitability to 1-s acoustic pulses,[4],4.17
same,optomotor response to red moving lines,[2],4.71
same,optomotor response to green moving lines,[5],1.46
same,startle response to 20-s acoustic pulses,[9],3
CN1CCN(CCCN2c3ccccc3Sc3ccc(Cl)cc32)CC1 [Prochlorperazine dimaleate],habituation to 1-s acoustic pulses,[1],-7.34
same,optomotor response to red moving lines,[2],4.44
same,optomotor response to green moving lines,[5],3.92
same,optomotor response,[6],2.92
CN1CCC[C@@H]1CCO[C@](C)(c1ccccc1)c1ccc(Cl)cc1 [Clemastine fumarate],excitability to 1-s acoustic pulses,[4],15.4
same,activity during period 15,[7],5.26
same,optomotor response to blue moving lines,[8],22.4
same,optomotor response to green moving lines,[5],4.02
same,startle response to 20-s acoustic pulses,[9],-7.67
C#C[C@]1(O)CC[C@H]2[C@@H]3CCC4=CC(=O)CC[C@@H]4[C@H]3CC[C@@]21CC [Levonorgestrel],habituation to 1-s acoustic pulses,[1],-7.34
same,optomotor response to red moving lines,[2],4.27
same,optomotor response to blue moving lines,[8],19.5
Nc1nc2c(ncn2COCCO)c(=O)[nH]1 [Acyclovir],habituation to 1-s acoustic pulses,[1],1.89
same,excitability to 1-s acoustic pulses,[4],0.524
same,optomotor response to red moving lines,[2],1.94
same,optomotor response to green moving lines,[5],0.472
same,startle response to 20-s acoustic pulses,[9],0.665
CCc1nc(N)nc(N)c1-c1ccc(Cl)cc1 [Pyrimethamine],excitability to 1-s acoustic pulses,[4],6.41
same,optomotor response to red moving lines,[2],8.52
Clc1ccc2nsnc2c1NC1=NCCN1 [Tizanidine hydrochloride],optomotor response to red moving lines,[2],18.1
same,optomotor response,[6],4.15
CCN(CC)CCNC(=O)c1c(C)[nH]c(/C=C2\C(=O)Nc3ccc(F)cc32)c1C [Sunitinib malate],excitability to 1-s acoustic pulses,[4],14.4
same,optomotor response to red moving lines,[2],-0.697
same,optomotor response,[6],10.6
COc1cc(Nc2c(C#N)cnc3cc(OCCCN4CCN(C)CC4)c(OC)cc23)c(Cl)cc1Cl [Bosutinib],optomotor response to red moving lines,[2],3.82
same,activity during period 15,[7],-11.7
Cc1cc(C2CCCCC2)n(O)c(=O)c1 [Ciclopirox],habituation to 1-s acoustic pulses,[1],0.443
same,excitability to 1-s acoustic pulses,[4],5.96
same,optomotor response to red moving lines,[2],-5.18
Nc1ccn([C@@H]2O[C@H](CO)[C@@H](O)C2(F)F)c(=O)n1 [Gemcitabine hydrochloride],habituation to 1-s acoustic pulses,[1],-2.82
same,excitability to 1-s acoustic pulses,[4],-1.2
same,optomotor response to blue moving lines,[8],3.79
same,optomotor response to green moving lines,[5],0.29
same,startle response to 20-s acoustic pulses,[9],3.92
same,optomotor response,[6],5.64
CC(C)(C(=O)c1cccnc1)c1cccnc1 [Metyrapone],habituation to 1-s acoustic pulses,[1],-0.218
same,excitability to 1-s acoustic pulses,[4],12.2
same,optomotor response to red moving lines,[2],4.83
NS(=O)(=O)c1cc(C(=O)O)c(NCc2ccco2)cc1Cl [Furosemide],optomotor response to blue moving lines,[8],6.22
same,optomotor response to green moving lines,[5],-6.99
CCCc1nc(C(C)(C)O)c(C(=O)O)n1Cc1ccc(-c2ccccc2-c2nnn[nH]2)cc1 [Olmesartan],excitability to 1-s acoustic pulses,[4],-0.185
same,optomotor response to red moving lines,[2],-10.3
same,optomotor response,[6],-5.64
O=C(Nc1c(Cl)cncc1Cl)c1ccc(OC(F)F)c(OCC2CC2)c1 [Roflumilast],habituation to 1-s acoustic pulses,[1],-1.13
same,optomotor response to red moving lines,[2],0.247
same,optomotor response to green moving lines,[5],-11.7
same,startle response to 20-s acoustic pulses,[9],1.99
CC(=O)Oc1cc2c(s1)CCN(C(C(=O)C1CC1)c1ccccc1F)C2 (stereo not drawn) [Prasugrel],optomotor response to red moving lines,[2],5.97
same,activity during period 15,[7],11.8
C=C1[C@H](CO)[C@@H](O)C[C@@H]1n1cnc2c(=O)[nH]c(N)nc21 [Entecavir],activity during period 15,[7],-0.773
same,optomotor response to blue moving lines,[8],11.4
same,optomotor response to green moving lines,[5],0.498
CO[C@H]1/C=C/O[C@@]2(C)Oc3c(C)c(O)c4c(O)c(c5c(nc6cc(C)ccn65)c4c3C2=O)NC(=O)/C(C)=C\C=C\[C@H](C)[C@H](O)[C@@H](C)[C@@H](O)[C@@H](C)[C@H](OC(C)=O)[C@@H]1C [Rifaximin],excitability to 1-s acoustic pulses,[4],4.07
same,optomotor response to red moving lines,[2],0.313
same,activity during period 15,[7],-11.6
Nc1nc(F)nc2c1ncn2[C@@H]1O[C@H](CO)[C@@H](O)[C@@H]1O [Fludarabine],excitability to 1-s acoustic pulses,[4],3.42
same,optomotor response to blue moving lines,[8],-12
same,optomotor response to green moving lines,[5],1.3
C/C(O)=C(\C#N)C(=O)Nc1ccc(C(F)(F)F)cc1 [Teriflunomide],habituation to 1-s acoustic pulses,[1],-1.26
same,optomotor response to red moving lines,[2],-3.45
